# Values joined by “and” are separate entries in the source; they are usually repeats but may differ in a detail not shown here. Equal values may be shown once. Records with an inconclusive call do not appear. Entries that show only a call come without a potency. A number with no mark means an inactive call. Active and inactive are the calls of the source. Unless noted, the call rests on the fitted dose curve; in most records, active means well fitted curve in the direction sought with a large enough effect; inconclusive means small, poorly fitted or top-dose-only effect, or another doubt; inactive means no such curve, though single readings can be large; an effect the other way counts as inactive or inconclusive.
# Legend:
# [1] = target: Cellular tumor antigen p53 (Homo sapiens) (UniProt P04637); assay: Primary qHTS for small molecule compounds that upregulate eGFP-tagged delta133p53alpha (in N-terminal) cells. (AID 2060322); conditions: NCI-H358 eGFP-delta133p53alpha fluorescence, 24 h; activation: active compounds read high; further: nearly all actives have a fitted effect of over 75% in size; further: potency means the concentration at half of the fitted maximal effect;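 on activation: cells pre-induced with doxycycline then dosed without doxycycline; series mostly up to about 56 µM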
# Sequence of Cellular tumor antigen p53 (Homo sapiens) (P04637 whole entry, looked up): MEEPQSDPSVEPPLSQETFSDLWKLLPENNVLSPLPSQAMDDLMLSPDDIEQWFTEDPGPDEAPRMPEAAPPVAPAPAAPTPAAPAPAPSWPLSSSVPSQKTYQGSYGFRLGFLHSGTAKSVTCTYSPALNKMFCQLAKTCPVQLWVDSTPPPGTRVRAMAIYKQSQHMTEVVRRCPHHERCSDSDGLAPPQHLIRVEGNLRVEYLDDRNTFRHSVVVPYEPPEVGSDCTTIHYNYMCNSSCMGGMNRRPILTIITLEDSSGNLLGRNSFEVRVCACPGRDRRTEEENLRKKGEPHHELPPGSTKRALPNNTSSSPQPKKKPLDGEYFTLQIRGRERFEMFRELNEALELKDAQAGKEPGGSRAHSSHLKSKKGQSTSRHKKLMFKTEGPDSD
# In short: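 NCI-H358 cells pre-induced 24 h with 10 ng/ml doxycycline for eGFP-delta133p53alpha, plated dox-free and exposed 24 h at 37C to titrated compounds. Fixed, Hoechst-stained; gated GFP peak intensity by laser scanning cytometry, normalized to DMSO (0%) and 57.5 uM 5-azacytidine (100%).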
# [2] = target: Cellular tumor antigen p53 (Homo sapiens) (UniProt P04637); assay: Primary qHTS for small molecule compounds that upregulate eGFP-tagged delta133p53alpha (in C-terminal) cells. (AID 2060324); further: potency means the concentration at half of the fitted maximal effect
# In short: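 Read-out: gated-cell GFP peak intensity (laser scanning cytometer), plate-normalized with DMSO as 0% activity, after 24 h compound exposure at 37C. Cells were C-terminal eGFP-tagged delta133p53alpha NCI-H358, doxycycline-induced (100 ng/ml, 24 h) before plating.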
# [3] = target: Aldehyde dehydrogenase, mitochondrial (Homo sapiens) (UniProt P05091); assay: qHTS for Inhibitors of the Aldehyde Dehydrogenase Family (ALDH2) Validation screens (AID 2061302; active means well fitted inhibition curve with a large enough effect; title and protocol of this record describe different tests; further: potency means the concentration at half of the fitted maximal effect)
# [4] = target: Aldehyde dehydrogenase, mitochondrial (Homo sapiens) (UniProt P05091); assay: qHTS for Inhibitors of the Aldehyde Dehydrogenase Family (ALDH2) Primary screen (AID 2061308); further: nearly all actives have a fitted effect of over 55% in size
# [5] = target: Retinaldehyde dehydrogenase 3 (Homo sapiens) (UniProt P47895); assay: qHTS for Inhibitors of the Aldehyde Dehydrogenase Family (ALDH1A3) Validation screen (AID 2061312); further: nearly all actives have a fitted effect of over 45% in size; further: potency means the concentration at half of the fitted maximal effect
# [6] = target: Retinaldehyde dehydrogenase 3 (Homo sapiens) (UniProt P47895); assay: qHTS for Inhibitors of the Aldehyde Dehydrogenase Family (ALDH1A3) Primary screen (AID 2061315)
# [7] = qHTS for Inhibitors of the Aldehyde Dehydrogenase Family (ALDH1A2, ALDH1A3, ALDH2, ALDH3A1) (AID 2061307); further: nearly all actives have a fitted effect of over 50% in size
# [8] = target: Aldehyde dehydrogenase 1A1 (Homo sapiens) (UniProt P00352); assay: qHTS for Inhibitors of the Aldehyde Dehydrogenase Family (ALDH1A1) Confirmatory screens (AID 2061316); further: nearly all actives have a fitted effect of over 65% in size; further: potency means the concentration at half of the fitted maximal effect
# [9] = target: Aldehyde dehydrogenase, mitochondrial (Homo sapiens) (UniProt P05091); assay: qHTS for Inhibitors of the Aldehyde Dehydrogenase Family (ALDH2) Confirmatory screens (AID 2061303; active means well fitted inhibition curve with a large enough effect; title and protocol of this record describe different tests; further: nearly all actives have a fitted effect of over 45% in size; further: potency means the concentration at half of the fitted maximal effect)
# [10] = target: Retinaldehyde dehydrogenase 3 (Homo sapiens) (UniProt P47895); assay: qHTS for Inhibitors of the Aldehyde Dehydrogenase Family (ALDH1A3) Confirmatory screens (AID 2061311); further: nearly all actives have a fitted effect of over 60% in size; further: potency means the concentration at half of the fitted maximal effect
# [11] = target: Retinal dehydrogenase 2 (Homo sapiens) (UniProt O94788); assay: qHTS for Inhibitors of the Aldehyde Dehydrogenase Family (ALDH1A2) Confirmation screens (AID 2061314); further: nearly all actives have a fitted effect of over 65% in size; further: potency means the concentration at half of the fitted maximal effect
# [12] = BET inhibitor-based combinations targeting novel dependencies in MECOM-rearranged (r) AML: SET-2 cell line (AID 2202231); conditions: SET-2 AML cells viability, CellTiter-Glo luminescence, 48 h; viability: active compounds read low, concentration not given here; further: nearly all actives have a fitted effect of over 35% in size; further: potency means the concentration at half of the fitted maximal effect
# In short: (§1)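 AML cell lines seeded at 500 cells/well, treated with 11-point dose curves for 48 h. Viability by CellTiter-Glo luminescence, normalised to DMSO and empty wells; activity expressed as AUC and per-cell-line Z-transformed AUC.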
# [13] = BET inhibitor-based combinations targeting novel dependencies in MECOM-rearranged (r) AML: OCI-AML3 cell line (AID 2202232); conditions: Potency: OCI-AML3 viability; further: nearly all actives have a fitted effect of over 35% in size; further: potency means the concentration at half of the fitted maximal effect
# In short: as §1
# [14] = BET inhibitor-based combinations targeting novel dependencies in MECOM-rearranged (r) AML: MV-4-11 cell line (AID 2202233); further: nearly all actives have a fitted effect of over 45% in size; further: potency means the concentration at half of the fitted maximal effect
# In short: (§2)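 Cells at 500/well were exposed for 48 hr to MIPE v5.0 drugs as 11-point dose curves. Viability was read by CellTiter-Glo luminescence and normalized to DMSO and empty-well controls. Activity was expressed as AUC and per-cell-line Z-AUC.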
# [15] = BET inhibitor-based combinations targeting novel dependencies in MECOM-rearranged (r) AML: HNT-34 cell line (AID 2202234); further: nearly all actives have a fitted effect of over 35% in size
# In short: as §2
# [16] = BET inhibitor-based combinations targeting novel dependencies in MECOM-rearranged (r) AML: UCSD-AML1 cell line (AID 2202235); further: nearly all actives have a fitted effect of over 40% in size; further: potency means the concentration at half of the fitted maximal effect
# In short: as §2
# [17] = BET inhibitor-based combinations targeting novel dependencies in MECOM-rearranged (r) AML: AML-191 cell line (AID 2202236; further: nearly all actives have a fitted effect of over 35% in size; further: potency means the concentration at half of the fitted maximal effect)
# In short: as §1
# [18] = BET inhibitor-based combinations targeting novel dependencies in MECOM-rearranged (r) AML: AML-194 cell line (AID 2202237; further: nearly all actives have a fitted effect of over 40% in size; further: potency means the concentration at half of the fitted maximal effect)
# In short: as §1
smiles,measurement,setting,value
NS(=O)(=O)c1ccc(-n2nc(C(F)(F)F)cc2-c2ccc(Cl)cc2)cc1,activation,[1],-38.9% and -11.9%
same,Potency,[2],inactive
same,Potency,[3],inactive
same,Potency,[4],inactive
same,Potency,[5],inactive
same,Potency,[6],inactive
COc1ccc(/C=C/c2nc(NCCCN(C)C)c3ccccc3n2)cc1,activation,[1],-29.6%
same,Potency,[2],inactive
same,Potency,[3],inactive
same,Potency,[7],inactive
CCCNC(=O)NS(=O)(=O)c1ccc(Cl)cc1,activation,[1],-9.6% and 2.39% and -46.5%
same,Potency,[2],inactive
same,Potency,[3],inactive
same,Potency,[4],inactive
same,Potency,[5],inactive
same,Potency,[6],inactive
O=C(O)c1cc(=O)c2c(Cl)cc(Cl)cc2[nH]1,activation,[1],-19.2%
same,Potency,[2],inactive
same,Potency,[3],inactive
same,Potency,[7],inactive
same,Potency,[8],inactive
Brc1ccc([C@H]2CN3CCSC3=N2)cc1,activation,[1],-4.33% and 7.97%
same,Potency,[2],inactive
same,Potency,[3],inactive
same,Potency,[9],inactive
same,Potency,[7],inactive
same,Potency,[10],inactive
same,Potency,[5],inactive
same,Potency,[11],inactive
same,Potency,[6],inactive
same,Potency,[8],inactive
COC(=O)C1=CO[C@@H](O)[C@@H]2C(CO)=CC[C@H]12,activation,[1],8.04%
same,Potency,[2],inactive
same,Potency,[3],inactive
same,Potency,[4],inactive
same,Potency,[5],inactive
same,Potency,[6],inactive
O=NN(CCCl)C(=O)NCCCl,activation,[1],-1.09% and 45.2%
same,Potency,[2],inactive
same,Potency,[3],inactive
same,Potency,[9],15.8 µM (active)
same,Potency,[10],12.7 µM (active)
same,Potency,[8],22.5 µM (active)
same,viability,[12],104%
same,Potency,[13],inactive
same,Potency,[14],inactive
same,Potency,[15],inactive
same,Potency,[16],inactive
same,Potency,[17],inactive
same,Potency,[18],inactive
COc1cc2c(CCNC(C)=O)c[nH]c2cc1Cl,activation,[1],-18.2%
same,Potency,[2],inactive
same,Potency,[3],inactive
same,Potency,[7],inactive
same,Potency,[10],inactive
same,Potency,[11],inactive
CCCCN(CC)c1nc(C)nc2c1c(C)cn2-c1c(C)cc(C)cc1C,activation,[1],34.4% and -11%
same,Potency,[2],inactive
same,Potency,[3],inactive
same,Potency,[7],inactive
same,Potency,[4],inactive
same,Potency,[5],1.26 µM (active) and 12.6 µM (active)
same,Potency,[6],inactive
NC(=O)c1cc[n+](CC2=C(C(=O)O)N3C(=O)[C@@H](NC(=O)[C@@H](c4ccccc4)S(=O)(=O)[O-])[C@H]3SC2)cc1,activation,[1],-28.8%
same,Potency,[2],inactive
same,Potency,[3],inactive
same,Potency,[7],inactive
same,Potency,[10],inactive
same,Potency,[11],inactive
Cc1cn[nH]c1,activation,[1],25.4% and 16.2% and -25.1%
same,Potency,[2],inactive
same,Potency,[3],inactive
same,Potency,[9],inactive
same,Potency,[10],inactive
same,Potency,[8],inactive
same,Potency,[16],inactive
CC1CN(S(=O)(=O)c2cccc3cnccc23)CCN1 (stereo not drawn),activation,[1],-66.5%
same,Potency,[2],inactive
same,Potency,[3],inactive
same,Potency,[9],inactive
same,Potency,[7],inactive
same,Potency,[10],inactive
same,Potency,[11],inactive
same,Potency,[8],inactive
CN(C)CCC(c1ccccc1)c1ccccn1 (stereo not drawn),activation,[1],-2.82% and -9.55% and -25.6%
same,Potency,[2],inactive
same,Potency,[3],inactive
same,Potency,[4],inactive
same,Potency,[5],inactive
same,Potency,[6],inactive
CCCCCCN(CCCCCC)C(=O)Cc1c(-c2ccc(F)cc2)[nH]c2ccccc12,activation,[1],-10.8%
same,Potency,[2],inactive
same,Potency,[3],10 µM (active)
same,Potency,[9],inactive
same,Potency,[7],inactive
same,Potency,[10],inactive
same,Potency,[11],inactive
same,Potency,[8],inactive
O=c1c(O)c(-c2cc(O)c(O)c(O)c2)oc2cc(O)cc(O)c12,activation,[1],-9.12% and -2.85%
same,Potency,[2],inactive
same,Potency,[3],inactive
same,Potency,[7],inactive
same,Potency,[10],5.65 µM (active)
same,Potency,[11],inactive
same,Potency,[13],inactive
same,Potency,[15],inactive
same,Potency,[16],inactive
same,Potency,[17],inactive
same,Potency,[18],inactive
CN1CCN(CC(=O)N2c3ccccc3C(=O)Nc3cccnc32)CC1,activation,[1],-10% and 3.74%
same,Potency,[2],inactive
same,Potency,[3],inactive
same,Potency,[9],inactive
same,Potency,[7],inactive
same,Potency,[10],inactive
same,Potency,[11],inactive
same,Potency,[8],inactive
O=Nc1ccc2oc(=O)ccc2c1,activation,[1],-33.9%
same,Potency,[2],inactive
same,Potency,[3],1.12 µM (active)
same,Potency,[9],1.27 µM (active)
same,Potency,[10],0.283 µM (active)
same,Potency,[8],0.283 µM (active)
Cc1scc2c1N(C(=O)CN1CCN(C)CC1)c1ccccc1NC2=O,activation,[1],-13.4% and -3.34%
same,Potency,[2],inactive
same,Potency,[3],inactive
same,Potency,[9],inactive
same,Potency,[7],inactive
same,Potency,[10],inactive
same,Potency,[11],inactive
CCOC(=O)N1CCN(/[N+]([O-])=N/Oc2ccc([N+](=O)[O-])cc2[N+](=O)[O-])CC1,Potency,[1],4.78 µM (active)
same,Potency,[2],inactive
same,Potency,[3],inactive
same,Potency,[9],inactive
same,Potency,[10],14.2 µM (active)
same,Potency,[11],2.25 µM (active)
same,Potency,[12],4.68 µM (active)
same,Potency,[13],2.95 µM (active)
same,Potency,[14],1.86 µM (active)
same,Potency,[16],2.95 µM (active)
same,Potency,[17],2.09 µM (active)
same,Potency,[18],2.95 µM (active)
O=C(O)/C(=C/c1c(C(=O)O)[nH]c2cc(Cl)cc(Cl)c12)c1ccccc1,activation,[1],12.5%
same,Potency,[2],inactive
same,Potency,[3],inactive
same,Potency,[7],11.3 µM (active)
same,Potency,[10],inactive
same,Potency,[5],inactive
CCCn1cnc2c1c(=O)n(CCCCC(C)=O)c(=O)n2C,activation,[1],0.837% and -17.3%
same,Potency,[2],inactive
same,Potency,[3],inactive
same,Potency,[9],inactive
same,Potency,[7],inactive
same,Potency,[10],inactive
same,Potency,[5],inactive
same,Potency,[11],inactive
same,Potency,[8],inactive
CN(C)C(=O)/N=N/C(=O)N(C)C,activation,[1],-3.88%
same,Potency,[2],inactive
same,Potency,[3],inactive
same,Potency,[7],inactive
same,Potency,[11],12.7 µM (active)
COc1ccccc1N1CCN(CCCNc2cc(=O)n(C)c(=O)n2C)CC1,activation,[1],16.7% and -11.6% and 14.7%
same,Potency,[2],inactive
same,Potency,[3],inactive
same,Potency,[4],inactive
same,Potency,[5],inactive
same,Potency,[6],inactive
Cc1cc(O)c2c(c1)C(=O)c1cc(O)cc(O)c1C2=O,activation,[1],-1.13% and -38%
same,Potency,[2],26.9 µM (active)
same,Potency,[3],3.16 µM (active)
same,Potency,[9],0.712 µM (active)
same,Potency,[10],11.3 µM (active)
same,Potency,[11],6.34 µM (active)
same,Potency,[8],2.52 µM (active)
same,Potency,[13],9.34 µM (active)
same,Potency,[14],inactive
same,Potency,[16],inactive
same,Potency,[17],16.6 µM (active)
CN(CCCOc1ccc(Cc2ccccc2)cc1)CCC(=O)O,activation,[1],-0.922% and -7.16%
same,Potency,[2],inactive
same,Potency,[3],inactive
same,Potency,[9],inactive
same,Potency,[7],inactive
same,Potency,[10],inactive
same,Potency,[5],inactive
same,Potency,[6],inactive
CC(C)NCC(O)COc1cccc2[nH]ccc12 (stereo not drawn),activation,[1],-9.6% and -5.67% and -6.98%
same,Potency,[2],inactive
same,Potency,[3],inactive
same,Potency,[4],inactive
same,Potency,[5],inactive
same,Potency,[6],inactive

# — PubChem BioAssay (NCATS)
